{"source": "PubChem BioAssay (NCATS)", "note": "Where “and” joins values, the source holds several entries; their conditions need not be identical. Equal values may be shown once. Results filed as inconclusive are left out. Where a structure was tested more than once in an assay, its records may differ in their call. Calls of active or inactive are those of the source. The call rests on the fitted dose curve; in most records, active means well fitted inhibition curve with a large enough effect; inconclusive means small, poorly fitted or top-dose-only effect; inactive means flat fitted curve, though single readings scatter. On the % scale 0 is the no-effect control and ±100 the full control effect; potency means the concentration at half of the fitted maximal effect.", "data": [{"test_system": "HEK293", "assay": "Cytotoxic Profiling of Annotated Libraries Using Quantitative High-Throughput Screening (AID 1296008); further: nearly all actives have a fitted effect of over 60% in size", "settings": "Five cell lines viability, CellTiter-Glo ATP luminescence, 48-72 h; max response: stronger effect = lower value", "in_short": "(§1)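 Compounds were pin-transferred onto cells and incubated 48 or 72 hr at 37 degree Celsius, 95% humidity. CellTiter-Glo was added, plates sat 10 min at room temperature, then ATP-coupled luminescence was imaged as the viability read-out.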", "values": [{"smiles": "COc1cccc2c(NCc3ccccc3)nc(-n3c(N)nc4ccccc43)nc12", "Potency": "7.43 µM (active) and 11.6 µM (active)"}, {"smiles": "COC(=O)[C@]12CCC(C)(C)C[C@@H]1[C@@H]1C(=O)C=C3[C@@]4(C)C=C(C#N)C(=O)C(C)(C)[C@@H]4CC[C@@]3(C)[C@]1(C)CC2", "Potency": "2.96 µM (active)"}, {"smiles": "COc1c(OCCCN2CCOCC2)ccc2c3n(c(=NC(=O)c4cnc(N)nc4)nc12)CCN3", "Potency": "363 nM (active) and 42.2 nM (active)"}, {"smiles": "CC(C)(O)c1cc2nc(-c3cnc(N)nc3)nc(N3CCOCC3)c2s1", "Potency": "372 nM (active) and 1.3 µM (active)"}, {"smiles": "CCC1=C[C@@H]2CN(C1)Cc1c([nH]c3ccccc13)[C@@](C(=O)OC)(c1cc3c(cc1OC)N(C)[C@@H]1[C@@](O)(C(=O)OC)[C@H](OC(C)=O)[C@]4(CC)C=CCN5CC[C@]31[C@@H]54)C2", "Potency": "0.0235 µM (active)"}, {"smiles": "Nc1ccc(C(=O)c2cc3c(ccc4ccccc43)[nH]2)cc1", "Potency": "2.96 µM (active)"}, {"smiles": "c1cc(-c2cnn3cc(-c4ccc(OCCN5CCCCC5)cc4)cnc23)ccn1", "Potency": "3.32 µM (active)"}, {"smiles": "CC(C)=CCCC(C)=CCCC(C)=CCSc1ccccc1C(=O)O", "Potency": "1.66 µM (active)"}, {"smiles": "O=C(O)c1ccc2c(c1)nc(Nc1cccc(Cl)c1)c1ccncc12", "Potency": "10.3 µM (active)"}, {"smiles": "Cc1cc(C(=O)N2CCN(c3cccc(Cl)c3)CC2)n(-c2ccccc2)n1", "Potency": "526 nM (active) and 1.46 µM (active)"}, {"smiles": "COC(=O)C[C@](O)(CCCC(C)(C)O)C(=O)O[C@@H]1C(OC)=C[C@]23CCCN2CCc2cc4c(cc2[C@H]13)OCO4", "max response": "-7.61% (inactive)"}, {"smiles": "CN1CCN(c2cc(C(=O)Nc3ccc4c(c3)-c3c(c(C(N)=O)nn3-c3ccc(F)cc3)CC4)c(Cl)cn2)CC1", "Potency": "20.9 µM (active)"}, {"smiles": "Cc1[nH]c2ccccc2c1CCNCc1ccc(C=CC(=O)NO)cc1", "Potency": "0.418 µM (active)"}, {"smiles": "CC(C)C[C@H](NC(=O)CNC(=O)c1cc(Cl)ccc1Cl)B(O)O", "Potency": "1.18 µM (active)"}, {"smiles": "Cc1cn2c(-c3cn[nH]c3)cnc2c(Nc2ccc(C(=O)N3CCNCC3)cc2F)n1", "Potency": "16.4 µM (active)"}, {"smiles": "O=c1[nH]c(=O)n(C2CCCO2)cc1F", "note": "(centres undefined)", "max response": "-0.0583% (inactive)"}, {"smiles": "O=C(O)C1(Cc2cccc(Nc3nccs3)n2)CCC(Oc2cccc(Cl)c2F)CC1", "note": "(centres undefined)", "Potency": "2.64 µM (active) and 1.3 µM (active)"}, {"smiles": "CN(C)CCCN=c1c2ccccc2n(C)c2[nH]c(=O)n(C)c(=O)c12", "Potency": "5.26 µM (active)"}, {"smiles": "CCN(CC)CCNC(=O)c1ccc2nc(-c3ccccc3)c(-c3ccc(CN4CCC(n5c(=O)[nH]c6ccccc65)CC4)cc3)nc2c1", "Potency": "2.96 µM (active) and 8.2 µM (active)"}, {"smiles": "COc1cc2c(NC3CCN(C(C)C)CC3)nc(C3CCCCC3)nc2cc1OCCCN1CCCC1", "Potency": "7.43 µM (active) and 5.8 µM (active)"}, {"smiles": "O=C(NC1CCNCC1)c1[nH]ncc1NC(=O)c1c(Cl)cccc1Cl", "Potency": "0.264 µM (active)"}, {"smiles": "COc1cc(C)c(Sc2cnc(NC(=O)c3ccc(CNC(C)C(C)C)cc3)s2)cc1C(=O)N1CCN(C(C)=O)CC1", "note": "(centres undefined)", "Potency": "14.8 µM (active) and 11.6 µM (active)"}, {"smiles": "CS(=O)(=O)N1CCN(Cc2cc3nc(-c4cccc5[nH]ncc45)nc(N4CCOCC4)c3s2)CC1", "Potency": "372 nM (active) and 1.84 µM (active)"}, {"smiles": "Cc1cccc(C=NNc2cc(N3CCOCC3)nc(OCCc3ccccn3)n2)c1", "Potency": "5.9 µM (active)"}, {"smiles": "C[C@@]12O[C@@H](C[C@]1(O)CO)n1c3ccccc3c3c4c(c5c6ccccc6n2c5c31)CNC4=O", "Potency": "4.18 µM (active)"}, {"smiles": "Cn1c2ccccc2c2c3c(c4c5ccccc5n(CCC#N)c4c21)CNC3=O", "Potency": "2.35 µM (active) and 7.31 µM (active)"}, {"smiles": "NC(=O)c1cccc2cn(-c3ccc([C@@H]4CCCNC4)cc3)nc12", "Potency": "6.51 µM (active)"}, {"smiles": "Nc1ccccc1NC(=O)c1ccc(CNc2nccc(-c3cccnc3)n2)cc1", "Potency": "1.64 µM (active)"}, {"smiles": "CN1CCC(CNc2ccc3ncc(-c4cccc(OC(F)(F)F)c4)n3n2)CC1", "Potency": "23.5 µM (active)"}, {"smiles": "CC(C)c1cc(-c2n[nH]c(=O)n2-c2ccc3c(ccn3C)c2)c(O)cc1O", "Potency": "46.9 nM (active) and 41.1 nM (active)"}, {"smiles": "CCN1CCN(CC(=O)Nc2ccc(-c3cccc4c(=O)cc(N5CCOCC5)oc34)c3sc4ccccc4c23)CC1", "Potency": "1.18 µM (active)"}, {"smiles": "CC1(C)OC2=C(C(=O)c3ccccc3C2=O)[C@H](NCc2ccccc2)[C@H]1O", "Potency": "8.33 µM (active)"}]}, {"test_system": "HaCat", "assay": "Cytotoxic Profiling of Annotated Libraries Using Quantitative High-Throughput Screening (AID 1296008)", "settings": "Five cell lines viability, CellTiter-Glo ATP luminescence, 48-72 h; max response: stronger effect = lower value", "in_short": "as §1", "values": [{"smiles": "COC(=O)[C@]12CCC(C)(C)C[C@@H]1[C@@H]1C(=O)C=C3[C@@]4(C)C=C(C#N)C(=O)C(C)(C)[C@@H]4CC[C@@]3(C)[C@]1(C)CC2", "Potency": "4.18 µM (active)"}, {"smiles": "OCc1ccc(-c2ccc(-c3ccc(CO)s3)o2)s1", "max response": "4.62% (inactive)", "outcome": "inactive"}, {"smiles": "CCCCCCCCCC(=O)N[C@@H](Cc1c[nH]c2ccccc12)C(=O)N[C@H](CC(N)=O)C(=O)N[C@@H](CC(=O)O)C(=O)N[C@@H]1C(=O)NCC(=O)N[C@@H](CCCN)C(=O)N[C@@H](CC(=O)O)C(=O)N[C@H](C)C(=O)N[C@@H](CC(=O)O)C(=O)NCC(=O)N[C@H](CO)C(=O)N[C@@H]([C@@H](C)CC(=O)O)C(=O)N[C@@H](CC(=O)c2ccccc2N)C(=O)O[C@@H]1C", "max response": "-26.3% (inactive)", "outcome": "inactive"}, {"smiles": "CC(C)(O)c1cc2nc(-c3cnc(N)nc3)nc(N3CCOCC3)c2s1", "Potency": "264 nM (active) and 1.64 µM (active)"}, {"smiles": "CCC1=C[C@@H]2CN(C1)Cc1c([nH]c3ccccc13)[C@@](C(=O)OC)(c1cc3c(cc1OC)N(C)[C@@H]1[C@@](O)(C(=O)OC)[C@H](OC(C)=O)[C@]4(CC)C=CCN5CC[C@]31[C@@H]54)C2", "max response": "-8.6% (inactive)"}, {"smiles": "COC(=O)C[C@](O)(CCCC(C)(C)O)C(=O)O[C@@H]1C(OC)=C[C@]23CCCN2CCc2cc4c(cc2[C@H]13)OCO4", "outcome": "inactive"}, {"smiles": "CN1CCN(c2cc(C(=O)Nc3ccc4c(c3)-c3c(c(C(N)=O)nn3-c3ccc(F)cc3)CC4)c(Cl)cn2)CC1", "outcome": "inactive"}, {"smiles": "CC(C)C[C@H](NC(=O)CNC(=O)c1cc(Cl)ccc1Cl)B(O)O", "Potency": "3.72 µM (active)"}, {"smiles": "O=C(c1ccc(Nc2nccc(-c3cc4ccccc4s3)n2)cc1)N1CCC(N2CCCC2)CC1", "Potency": "23.5 µM (active)"}, {"smiles": "O=C(Nc1ncc(-c2cc(C(F)F)nn2-c2c(Cl)cccc2Cl)s1)C1CC1", "max response": "-7.36% (inactive) and -20.3% (inactive)"}, {"smiles": "O=C(O)C1(Cc2cccc(Nc3nccs3)n2)CCC(Oc2cccc(Cl)c2F)CC1", "note": "(centres undefined)", "Potency": "5.26 µM (active) and 4.61 µM (active)"}, {"smiles": "O=C(O)[C@H](Cc1c[nH]c2ccccc12)N1C(=O)c2ccccc2C1=O", "outcome": "inactive"}, {"smiles": "CN(C)CCCN=c1c2ccccc2n(C)c2[nH]c(=O)n(C)c(=O)c12", "Potency": "18.7 µM (active)"}, {"smiles": "COc1cc(C)c(Sc2cnc(NC(=O)c3ccc(CNC(C)C(C)C)cc3)s2)cc1C(=O)N1CCN(C(C)=O)CC1", "note": "(centres undefined)", "Potency": "5.9 µM (active)"}, {"smiles": "CS(=O)(=O)N1CCN(Cc2cc3nc(-c4cccc5[nH]ncc45)nc(N4CCOCC4)c3s2)CC1", "Potency": "0.0296 µM (active)"}, {"smiles": "Cc1cccc(C=NNc2cc(N3CCOCC3)nc(OCCc3ccccn3)n2)c1", "max response": "-6.14% (inactive)"}, {"smiles": "N#CCNC(=O)c1ccc(-c2ccnc(Nc3ccc(N4CCOCC4)cc3)n2)cc1", "Potency": "13 µM (active)", "max response": "-43.7% (inactive)"}, {"smiles": "Cn1cc(-c2ccncc2)c(-c2ccc(OCc3ccc4ccccc4n3)cc2)n1", "max response": "-14.9% (inactive)", "outcome": "inactive"}, {"smiles": "Nc1ccccc1NC(=O)c1ccc(CNc2nccc(-c3cccnc3)n2)cc1", "Potency": "3.72 µM (active)"}, {"smiles": "CC(C)(C)c1cc(NC(=O)Nc2ccc(-c3cn4c(n3)sc3cc(OCCN5CCOCC5)ccc34)cc2)no1", "outcome": "inactive"}, {"smiles": "CN1CCC(CNc2ccc3ncc(-c4cccc(OC(F)(F)F)c4)n3n2)CC1", "Potency": "13.2 µM (active) and 16.4 µM (active)"}, {"smiles": "CC(C)c1cc(-c2n[nH]c(=O)n2-c2ccc3c(ccn3C)c2)c(O)cc1O", "Potency": "0.0651 µM (active)"}, {"smiles": "CCN1CCN(CC(=O)Nc2ccc(-c3cccc4c(=O)cc(N5CCOCC5)oc34)c3sc4ccccc4c23)CC1", "Potency": "0.935 µM (active)"}]}]}
